From PubChem BioAssay AID485364 (National Center for Advancing Translational Sciences (NCATS), 2010)
The campaign covered roughly 360,000 compounds. About 11,000 (3.1%) were called active. Inconclusive results (about 4%) are left out. Calls follow the shape of the dose curve; as a rule, active = well fitted inhibition curve with a large enough effect; inconclusive = small, poorly fitted or top-dose-only effect; inactive = no such curve, though single readings can be large or run the other way. The sample as a whole holds a higher share of actives than the screen did.

molecular target: Schistosoma mansoni thioredoxin glutathione reductase (TGR) (UniProt Q962Y6); assay: qHTS Assay for the Inhibitors of Schistosoma Mansoni Peroxiredoxins; settings: purified TGR, DTNB reduction, TNB absorbance 405 nm; series mostly up to 114 µM; activity change, negative = inhibition: at the top concentration; also: nearly all actives have a fitted effect of over 60% in size
Method in brief: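 First, TGR (20 nM dispensed) and NADPH were mixed with compound. Second, a 15 min room-temperature incubation followed. Third, further NADPH and then DTNB were added to start the reaction. Finally, TNB absorbance was monitored kinetically.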
% is scaled to controls: 0 for no effect and ±100 for the full control effect; potency is read from the fitted curve at half-maximal effect.

Row | SMILES | Potency | activity change, negative = inhibition
1 | C/C(=N/Nc1nc(-c2ccccc2)c(CC(=O)O)s1)c1ccccc1 | 0.316 µM (active) | –
2 | COc1cccc(-n2cc(C(=O)NCc3cccc(Cl)c3)c3ccccc3c2=O)c1 | – | -13.4% (inactive)
3 | CCc1ccc(NC(=O)c2cc(S(=O)(=O)N3CCCC(C)C3)cn2C)cc1 (configuration not stated) | – | -0.776% (inactive)
4 | O=C(CC1OC(=O)c2ccccc21)NC1CCCCC1 (configuration not stated) | – | -20.2% (inactive)
5 | CC1(C)N=C(SCc2ccccc2Cl)c2ccccc2N1 | – | -1.4% (inactive)
6 | Cc1nnc2n1N=C(c1ccccc1)CS2 | 39.8 µM (active) | –
7 | NC(=O)CSc1c[nH]c2ccccc12 | – | -1.35% (inactive)
8 | CCCC[C@]12Cc3cc(OC)c(OC)cc3C(O1)C1=C(CC3(CCCCC3)OC1=O)O2 | 11.2 µM (active) | –
9 | COc1ccc(CCNC(=O)c2c3c(nc4ccccc24)C(=O)N(C2CCCCC2)C3)cc1OC | – | 2.49% (inactive)
10 | COc1cccc(N(CC(=O)N2CCc3ccccc3C2)S(C)(=O)=O)c1 | – | -6.18% (inactive)
11 | COc1ccc(OCCCC(=O)Oc2ccc(OC)cc2)cc1 | – | 0.251% (inactive)
12 | CCN1CC=C2C(C#N)=C(N)C(C#N)(C#N)[C@H](c3ccoc3)[C@H]2C1 | – | 0.939% (inactive)
13 | COc1ccc(-c2cn3nc(N4CCC(C(=O)Nc5cccc(C)c5C)CC4)sc3n2)cc1 | – | 1.06% (inactive)
14 | CCOc1ccc(CNC(=O)C2CCC(=O)N2C2CCCC2)cc1OC (configuration not stated) | – | 6.99% (inactive)
15 | COc1ccc(C2=CC(c3ccccc3Cl)n3nc(-c4ccc(Cl)cc4)nc3N2)cc1 (configuration not stated) | – | -0.964% (inactive)
16 | Cc1cccc(OP(=O)(Nc2c(C)n(C)n(-c3ccccc3)c2=O)Oc2cccc(C)c2)c1 | – | -3.85% (inactive)
17 | CCOC(=O)c1c(-c2ccc(-c3ccccc3)cc2)csc1NC(=O)CCC(=O)O | – | 1.62% (inactive)
18 | COc1ccc(CCNC(=O)Cn2c(=O)cc(C(F)(F)F)c3c(C)nn(C)c32)c(OC)c1 | – | 3.9% (inactive)
19 | O=C(/C=C/NCc1ccc(F)cc1)c1ccccc1 | – | 4.49% (inactive)
20 | CCN1CCN(c2cc(C)c3cc(NC(=O)c4cc(Cl)ccc4OC)ccc3n2)CC1 | – | 2.25% (inactive)
21 | O=C1c2ccccc2-c2ncnc3c(N4CCOCC4)cc(N4CCOCC4)c1c23 | – | 0.658% (inactive)
22 | CC(=O)c1ccc(NC(=O)c2nc(-c3ccc(C)cc3)n3c2CCCCC3)cc1 | – | -15.5% (inactive)
23 | O=C1C(=O)N(CCN2CCOCC2)C(c2ccccn2)/C1=C(/O)c1ccc(Cl)cc1 (configuration not stated) | 20 µM (active) | –

Row | SMILES | Potency | activity change, negative = inhibition
24 | C=CCn1c(=S)[nH]c2scc(-c3ccco3)c2c1=O | 8.91 µM (active) | –
25 | Cc1ccc(/C=C(\C#N)C(=O)Nc2cccc3ncccc23)o1 | 20 µM (active) | –
26 | COc1cccc(CNC(=O)CCc2nc(-c3ccc(C)cc3)no2)c1 | – | 18.6% (inactive)
27 | Cc1ccc(S(=O)(=O)N2CCCC2C(=O)NCc2ccco2)cc1 (configuration not stated) | 50.1 µM (active) | –
28 | CN(c1ccccc1)S(=O)(=O)c1ccc(Cl)c(C(=O)OCC(=O)N2CCOCC2)c1 | – | -2.25% (inactive)
29 | CCOC(=O)c1c(NC(=O)COc2cc(C)ccc2C(C)C)sc(C)c1C | – | -1.77% (inactive)
30 | CCN(CC)c1nn2c(=O)c(C(=O)NCCc3ccccc3)cnc2s1 | – | 37.5% (inactive)
31 | O=C(CSc1cn(CC(=O)N2CCOCC2)c2ccccc12)Nc1ccccc1 | – | 11.4% (inactive)
32 | COc1ccc(CN2CCCC(N3CCc4ccccc4C3)C2)c(O)c1 (configuration not stated) | – | -23% (inactive)
33 | Cc1ccc(-c2nn(-c3ccccc3)cc2/C=C2\SC(=S)N(CCCCCC(=O)O)C2=O)o1 | 12.6 µM (active) | –
34 | Cc1c(Cl)cccc1NC(=O)Nc1ccc(C(=O)N2CCCC2)cc1 | – | 4.88% (inactive)
35 | Cc1nnc(NC(=O)CCCOc2ccccc2)s1 | – | 0.399% (inactive)
36 | COc1ccc(N2C(=O)CC(SC(C)C)C2=O)cc1 (configuration not stated) | – | -11.8% (inactive)
37 | O=C(Nc1ccc(N2CCCC2=O)cc1)c1cncc(Br)c1 | – | -7.27% (inactive)
38 | COC(=O)c1ccc(NC(=O)CSc2n[nH]c(-c3ccccc3)n2)cc1 | – | 6.33% (inactive)
39 | O=C(CN1C(=O)COc2ccc(Cl)cc21)Nc1ccc(N2CCOCC2)cc1 | – | -47.8% (inactive)
40 | COc1ccc(N2C(=O)CNC2=S)cc1 | – | -1.27% (inactive)
41 | COc1cccc(Cn2c(CNS(=O)(=O)c3ccc(Cl)s3)nc3cccnc32)c1 | – | -0.347% (inactive)
42 | COc1ccc(-c2onc(C)c2C)cc1S(=O)(=O)NCC1CCN(Cc2cccc(F)c2)CC1 | – | 5.14% (inactive)
43 | CCC(=O)N1c2ccccc2CC1C(=O)N1CCN(c2ccccc2)CC1 (configuration not stated) | – | -1.62% (inactive)
44 | CCC(c1nnnn1Cc1ccco1)N(CCc1ccccc1)Cc1cc2cccc(C)c2[nH]c1=O (configuration not stated) | 22.4 µM (active) | –
45 | Cc1ccc(/C=C/C(=O)O)cc1S(=O)(=O)N1CCC(Cc2ccccc2)CC1 | 25.1 µM (active) | –
46 | Cc1cc(NS(=O)(=O)c2ccc(NC(=O)c3ccccc3C)cc2)nc(C)n1 | – | 2.95% (inactive)

Row | SMILES | Potency | activity change, negative = inhibition
47 | CC1CN(C(=O)N2CCC(C(=O)NCc3cccs3)CC2)c2ccccc2O1 (configuration not stated) | – | 6.75% (inactive)
48 | COc1ccc(Cn2c(=O)n(-c3ccccc3C)c(=O)c3c4c(sc32)CN(C(C)=O)CC4)cc1 | – | 0.349% (inactive)
49 | COc1ccc(Cl)cc1N(C)C(=O)c1cc2c(=O)oc3ccc(C)cc3c2s1 | – | -4.63% (inactive)
50 | COc1ccc(NC(=O)c2cc3cc(C)ccc3n2C)cc1 | – | 0.281% (inactive)
51 | Cc1cccc(CS(=O)(=O)c2ncc(Cl)c(C(=O)Nc3ccc(F)cc3)n2)c1 | 7.08 µM (active) | –
52 | COc1ccc(CCNc2nc(-c3ccc(F)cc3)cc(C(F)(F)F)n2)cc1OC | – | 7.8% (inactive)
53 | COc1cccc(CNC(=O)c2ccc3c(c2)N(Cc2ccc(C(F)(F)F)cc2)C(=O)c2ccccc2S3)c1OC | – | 0.85% (inactive)
54 | CC(C(=O)NC1CCCC1)N1CCN(S(=O)(=O)c2ccccc2Cl)CC1 (configuration not stated) | 35.5 µM (active) | –
55 | Cc1ccccc1-n1nc(C)c2cc(C(=O)NC3CC3)sc21 | – | -24.8% (inactive)
56 | COc1ccccc1/C=C/C(=O)NC1CC2CCC1C2 (configuration not stated) | – | -1.68% (inactive)
57 | COc1ccc(C2C=C(c3ccc(Br)cc3)Nc3nc(NS(C)(=O)=O)nn32)cc1 (configuration not stated) | 22.4 µM (active) | –
58 | CC(C)(C)c1ccc(C(=O)N2CCC(c3nc(-c4ccc(S(=O)(=O)N5CCCC5)cc4)no3)CC2)cc1 | – | 0.494% (inactive)
59 | O=C1CC(c2ccccc2)C(=O)N1c1cccc(O)c1 (configuration not stated) | – | -8.38% (inactive)
60 | Clc1cc(-c2ccc(/C=N/n3cnnc3)o2)ccc1Br | – | -8.48% (inactive)
61 | Cc1ccc(C)c(N2CCN(C(c3ccccc3)c3nnc(-c4ccccc4)o3)CC2)c1 (configuration not stated) | – | 3.88% (inactive)
62 | COc1cccc(CNC(=O)C(NS(=O)(=O)c2ccc3nc(C)sc3c2)C(C)C)c1 (configuration not stated) | – | 6.17% (inactive)
63 | COc1ccccc1C(=O)NCCn1cc(SCc2ccccc2Cl)c2ccccc21 | – | 15.5% (inactive)
64 | CCOCCCNC(=O)c1c(NC(=O)c2nc(SC)ncc2Cl)sc2c1CCCC2 | – | 4.43% (inactive)
65 | Cc1cc(C)c([N+](=O)[O-])cc1-c1ccc(/C=N/NC(=O)c2nonc2N)o1 | – | -22.4% (inactive)
66 | COc1cccc(NC(=O)COC(=O)/C=C/c2ccco2)c1 | 31.6 µM (active) | –
67 | CCOc1ccc(CCNC(=O)c2csc3c2CCCCC3)cc1 | – | 3.2% (inactive)
